PubChem BioAssay (Tox21)
Inconclusive results are not listed. Where a call stands in place of a potency, no number is given. Active and inactive are the calls of the source. Unless noted, the call rests on the fitted dose curve; in most records, active means well fitted curve in the direction sought with a large enough effect in the repeat runs; inconclusive means weak or mixed curves; inactive means no such curve, though single readings can be large; an effect the other way counts as inactive or inconclusive.

What was measured:
[1] = qHTS assay to identify small molecule antagonists of the glucocorticoid receptor (GR) signaling pathway - cell viability counter screen (AID 720693); further: nearly all actives have a fitted effect of over 55% in size
[2] = qHTS assay for identifying genotoxic compounds that show differential cytotoxicity against isogenic chicken DT40 cell lines with known DNA damage response pathways - Rev3 mutant cell line (AID 743014); further: nearly all actives have a fitted effect of over 55% in size; further: potency means the concentration at half of the fitted maximal effect
[3] = qHTS assay to identify small molecule antagonists of the androgen receptor (AR) signaling pathway - cell viability counter screen (AID 743033; further: nearly all actives have a fitted effect of over 45% in size)
[4] = qHTS assay to identify small molecule antagonists of the androgen receptor (AR) signaling pathway using the MDA cell line - cell viability counter screen (AID 743041; further: nearly all actives have a fitted effect of over 45% in size)
In short: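 Viability read by CellTiter-Fluor fluorescence in the same wells as the antagonist screen, added after 15.5 h of a 16 h, 37C exposure. Human breast carcinoma MDA-kb2 AR-luc cells, compounds co-dosed with agonist R1881.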

[5] = qHTS assay to identify small molecule antagonists of the thyroid receptor (TR) signaling pathway - cell viability counter screen (AID 743064); further: nearly all actives have a fitted effect of over 50% in size
In short: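 Same-well viability check: GH3.TRE-Luc cells stimulated with 1 nM T3 alongside test compound for 23.5 h, followed by CellTiter-Fluor fluorescence.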

[6] = qHTS assay to identify small molecule antagonists of the thyroid receptor (TR) signaling pathway (AID 743065); further: series mostly up to about 70 µM; nearly all actives have a fitted effect of over 55% in size
In short: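 Antagonism measured as loss of luciferase signal in GH3 cells stably carrying a TRE-luciferase reporter, co-treated with compound and T3 (1 nM final) for 23.5 h at 37 C. Viability was read in the same well by CellTiter-Fluor.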

[7] = tested on: thyroid hormone receptor (rat, GH3 cells); assay: qHTS assay to identify small molecule agonists of the thyroid receptor (TR) signaling pathway (AID 743066; calls by dose curve)
[8] = qHTS assay to identify small molecule antagonists of the estrogen receptor alpha (ER-alpha) signaling pathway - cell viability counter screen (AID 743074; calls by dose curve;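 further: HEK293 cells carrying ER-alpha-UAS-bla reporter stimulated with 17beta-estradiol; nearly all actives have a fitted effect of over 45% in size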)
[9] = qHTS assay to identify small molecule antagonists of the estrogen receptor alpha (ER-alpha) signaling pathway using the BG1 cell line - cell viability counter screen (AID 743081);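 further: compound given together with 17beta-estradiol as the ER stimulus; series mostly up to about 70 µM; nearly all actives have a fitted effect of over 45% in size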
[10] = target: Aromatase (Homo sapiens) (UniProt P11511); assay: qHTS assay to identify aromatase inhibitors (AID 743083); further: series mostly up to about 70 µM; nearly all actives have a fitted effect of over 55% in size
[11] = qHTS assay for identifying genotoxic compounds that show differential cytotoxicity against isogenic chicken DT40 cell lines with known DNA damage response pathways - wild type cell line (AID 743012); further: nearly all actives have a fitted effect of over 60% in size
In short: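 Viability by ATP luminescence (CellTiter-Glo, 30 min RT) after 40 h compound treatment at 37 C/5% CO2, using 300 parental DNA repair-proficient DT40 cells per well.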

[12] = target: Estrogen receptor (Homo sapiens) (UniProt P03372); assay: qHTS assay to identify small molecule antagonists of the estrogen receptor alpha (ER-alpha) signaling pathway (AID 743069; active means well fitted curve in the direction sought with a large enough effect in the signal ratio in the repeat runs, not every such curve was filed as active; the % refers to the signal ratio)
In short: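 Antagonist mode: compounds in DMSO were co-added with 17beta-estradiol to ER-alpha-bla HEK293 cells (2% charcoal-stripped serum) and left 18 h at 37C. Reporter inhibition was measured as FRET fluorescence after 2 h LiveBLAzer substrate at room temperature.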

[13] = target: Estrogen receptor (Homo sapiens) (UniProt P03372); assay: qHTS assay to identify small molecule agonists of the estrogen receptor alpha (ER-alpha) signaling pathway (AID 743075; calls by dose curve;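 further: HEK293 GripTite cells with ER-alpha and UAS-driven beta-lactamase reporter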)
[14] = target: Estrogen receptor (Homo sapiens) (UniProt P03372); assay: qHTS assay to identify small molecule agonists of the estrogen receptor alpha (ER-alpha) signaling pathway using the BG1 cell line (AID 743079); further: nearly all actives have a fitted effect of over 20% in size
[15] = qHTS assay for identifying genotoxic compounds that show differential cytotoxicity against isogenic chicken DT40 cell lines with known DNA damage response pathways - Rad54/Ku70 mutant cell line (AID 743015); further: nearly all actives have a fitted effect of over 60% in size; further: potency means the concentration at half of the fitted maximal effect
[16] = target: Androgen receptor (Homo sapiens) (UniProt P10275); assay: qHTS assay to identify small molecule antagonists of the androgen receptor (AR) signaling pathway (AID 743035; active means well fitted inhibition curve with a large enough effect in the signal ratio in the repeat runs, not every such curve was filed as active; the % refers to the signal ratio; further: potency means the concentration at half of the fitted maximal effect)
In short: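 Antagonist mode: AR-bla HEK293 cells co-treated with test compounds and agonist R1881 for 16 h at 37C, 5% CO2. Beta-lactamase activity read as FRET fluorescence after 2 h room-temperature substrate loading.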

[17] = target: Androgen receptor (Homo sapiens) (UniProt P10275); assay: qHTS assay to identify small molecule agonists of the androgen receptor (AR) signaling pathway using the MDA cell line (AID 743040; further: nearly all actives have a fitted effect of over 20% in size; further: potency means the concentration at half of the fitted maximal effect)
In short: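 Luciferase agonist assay: 16 h compound exposure at 37C without CO2 in MDA-kb2 AR-luc cells, whose MMTV promoter responds to both AR and GR. Luminescence measured after 30 min room-temperature incubation with ONE-Glo.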

[18] = target: Androgen receptor (Homo sapiens) (UniProt P10275); assay: qHTS assay to identify small molecule antagonists of the androgen receptor (AR) signaling pathway using the MDA cell line (AID 743042; further: nearly all actives have a fitted effect of over 55% in size)
In short: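 Antagonist mode: compounds plus R1881 agonist added to MDA-kb2 AR-luc cells, incubated 16 h at 37C. Luciferase reporter luminescence quantified, with multiplexed CellTiter-Fluor readout for cell viability.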

[19] = qHTS assay to identify small molecule antagonists of the estrogen receptor alpha (ER-alpha) signaling pathway using the BG1 cell line (AID 743080; calls by dose curve;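 further: BG1 cells stimulated with 17beta-estradiol alongside compound; series mostly up to about 70 µM; nearly all actives have a fitted effect of over 25% in size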)
In short: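 After 5 days in phenol-red-free 10% charcoal-stripped FBS medium, BG1-Luc-4E2 cells were seeded, left 24 h at 37 C, co-treated with compounds and 17beta-estradiol for 21.5 h, then assayed for viability and luciferase.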

[20] = target: Androgen receptor (Homo sapiens) (UniProt P10275); assay: qHTS assay to identify small molecule agonists of the androgen receptor (AR) signaling pathway (AID 743036; active means well fitted activation curve with a large enough effect in the signal ratio in the repeat runs, with a control signal flat, not every such curve was filed as active; the % refers to the signal ratio)
In short: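 Agonist activity was scored by beta-lactamase reporter fluorescence in stably transfected HEK293 cells exposed to compounds for 16 h at 37C and 5% CO2. Substrate loading took 2 h at room temperature.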

Androgen receptor (Homo sapiens), sequence (P10275 whole entry, looked up): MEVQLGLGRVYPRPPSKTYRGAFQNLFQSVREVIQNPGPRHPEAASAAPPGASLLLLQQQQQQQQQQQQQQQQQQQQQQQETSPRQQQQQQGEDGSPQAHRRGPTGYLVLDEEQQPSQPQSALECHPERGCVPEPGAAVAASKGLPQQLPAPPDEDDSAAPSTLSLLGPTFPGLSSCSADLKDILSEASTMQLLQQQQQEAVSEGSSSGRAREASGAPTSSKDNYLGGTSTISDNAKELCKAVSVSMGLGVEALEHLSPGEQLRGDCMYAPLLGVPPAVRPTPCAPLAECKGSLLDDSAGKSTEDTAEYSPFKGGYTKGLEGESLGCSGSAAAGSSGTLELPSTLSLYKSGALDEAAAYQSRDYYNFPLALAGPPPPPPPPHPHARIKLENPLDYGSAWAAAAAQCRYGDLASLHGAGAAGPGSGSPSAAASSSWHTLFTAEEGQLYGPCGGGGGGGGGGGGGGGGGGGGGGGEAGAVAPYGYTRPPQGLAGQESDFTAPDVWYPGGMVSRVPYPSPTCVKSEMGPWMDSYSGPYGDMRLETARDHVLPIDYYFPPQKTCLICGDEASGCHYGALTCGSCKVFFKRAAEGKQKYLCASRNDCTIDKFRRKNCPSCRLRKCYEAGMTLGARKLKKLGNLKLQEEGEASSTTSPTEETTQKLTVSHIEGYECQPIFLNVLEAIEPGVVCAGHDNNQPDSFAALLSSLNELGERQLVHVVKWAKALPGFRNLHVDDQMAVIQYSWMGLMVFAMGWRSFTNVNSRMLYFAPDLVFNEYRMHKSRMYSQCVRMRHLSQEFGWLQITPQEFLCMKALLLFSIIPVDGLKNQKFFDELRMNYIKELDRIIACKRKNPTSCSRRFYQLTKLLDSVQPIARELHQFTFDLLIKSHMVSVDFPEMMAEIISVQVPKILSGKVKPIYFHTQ
Estrogen receptor (Homo sapiens), sequence (P03372 whole entry, looked up): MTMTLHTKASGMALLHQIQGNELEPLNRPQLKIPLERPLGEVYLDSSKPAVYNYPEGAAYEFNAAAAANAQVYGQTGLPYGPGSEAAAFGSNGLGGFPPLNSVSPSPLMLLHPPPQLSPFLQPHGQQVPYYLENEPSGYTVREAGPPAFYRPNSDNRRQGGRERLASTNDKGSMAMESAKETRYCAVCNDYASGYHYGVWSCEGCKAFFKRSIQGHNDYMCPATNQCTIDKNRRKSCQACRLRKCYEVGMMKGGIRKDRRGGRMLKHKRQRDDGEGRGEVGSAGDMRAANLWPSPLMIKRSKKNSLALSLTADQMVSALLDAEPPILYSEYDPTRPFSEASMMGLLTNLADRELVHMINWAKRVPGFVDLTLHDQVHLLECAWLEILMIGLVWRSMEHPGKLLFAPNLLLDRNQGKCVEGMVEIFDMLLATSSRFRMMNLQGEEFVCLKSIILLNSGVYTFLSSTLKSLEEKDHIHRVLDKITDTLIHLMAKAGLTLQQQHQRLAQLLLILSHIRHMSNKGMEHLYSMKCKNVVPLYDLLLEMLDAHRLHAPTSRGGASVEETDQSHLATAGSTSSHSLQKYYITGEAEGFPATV
Aromatase (Homo sapiens), sequence (P11511 whole entry, looked up): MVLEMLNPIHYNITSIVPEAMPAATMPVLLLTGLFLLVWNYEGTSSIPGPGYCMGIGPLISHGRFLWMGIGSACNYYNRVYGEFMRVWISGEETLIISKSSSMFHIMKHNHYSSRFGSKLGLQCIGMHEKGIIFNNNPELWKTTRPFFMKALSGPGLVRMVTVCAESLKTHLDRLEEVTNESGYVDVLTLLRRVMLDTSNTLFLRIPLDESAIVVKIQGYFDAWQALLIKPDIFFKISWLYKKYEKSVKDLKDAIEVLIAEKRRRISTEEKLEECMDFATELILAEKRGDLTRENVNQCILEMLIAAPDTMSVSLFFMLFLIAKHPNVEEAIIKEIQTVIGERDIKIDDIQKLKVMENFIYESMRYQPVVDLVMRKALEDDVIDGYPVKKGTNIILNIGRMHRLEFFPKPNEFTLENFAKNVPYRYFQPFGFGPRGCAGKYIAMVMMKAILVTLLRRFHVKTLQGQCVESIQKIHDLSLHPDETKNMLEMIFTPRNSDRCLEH

Structure (SMILES)	outcome [1]	Potency [2]	outcome [3]	Potency [4]	Potency [5]	Potency [6]	outcome [7]	Potency [8]	outcome [9]	outcome [10]	Potency [11]	Potency [12]	Potency [13]	Potency [14]	Potency [15]	Potency [16]	Potency [17]	outcome [18]	Potency [19]	outcome [20]
C=C(C)C(=O)OCCOCCOCCOCCOC(=O)C(=C)C	inactive	inactive	inactive	inactive	inactive	inactive	inactive	inactive	inactive	inactive	–	–	–	–	–	–	–	–	–	–
COc1cc(C)nc(-n2nc(C)cc2OC)n1	inactive	–	inactive	inactive	inactive	inactive	inactive	inactive	inactive	inactive	–	–	–	–	–	–	–	–	–	–
O=C1c2ccccc2C(=O)c2cc(O)ccc21	–	–	inactive	inactive	inactive	inactive	inactive	inactive	–	inactive	inactive	–	–	–	–	–	–	–	–	–
CCOC(=O)CCC(=O)OCC	inactive	68.5 µM (active)	inactive	inactive	–	inactive	inactive	inactive	inactive	inactive	–	inactive	inactive	inactive	–	–	–	–	–	–
NC(=O)N[C@@H](CCC(=O)O)C(=O)O	–	inactive	inactive	inactive	inactive	inactive	inactive	inactive	inactive	–	inactive	–	–	–	inactive	–	–	–	–	–
CC12CCC(C(=O)C1=O)C2(C)C (configuration not stated)	inactive	inactive	inactive	inactive	inactive	inactive	inactive	–	inactive	inactive	–	–	–	–	–	–	–	–	–	–
C[C@@H]1C[C@H]2[C@@H]3C[C@H](F)C4=CC(=O)C(Cl)=C[C@]4(C)[C@@]3(F)[C@@H](O)C[C@]2(C)[C@@]1(O)C(=O)CO	inactive	–	inactive	inactive	inactive	–	inactive	inactive	inactive	inactive	–	–	inactive	inactive	29.8 µM (active)	3.38 µM (active)	0.006 µM (active)	inactive	–	–
O=[N+]([O-])c1ccc(/C=N\O)o1	inactive	–	inactive	inactive	inactive	inactive	inactive	inactive	inactive	inactive	–	inactive	inactive	inactive	–	–	–	–	inactive	–
Cc1ncc(COP(=O)(O)O)c(C=O)c1O	inactive	–	inactive	inactive	inactive	–	inactive	–	inactive	inactive	–	inactive	inactive	inactive	inactive	–	–	–	–	–
COc1cc(-c2ccc(=O)[nH]n2)ccc1OC(F)F	–	–	inactive	inactive	inactive	inactive	inactive	inactive	inactive	inactive	inactive	–	inactive	–	inactive	–	–	–	inactive	–
CCOCC(C)O (configuration not stated)	inactive	inactive	inactive	inactive	inactive	–	–	inactive	inactive	inactive	–	inactive	inactive	inactive	–	–	–	–	–	–
CCOC(=O)c1cnc2c(cnn2CC)c1NN=C(C)C	inactive	–	inactive	inactive	inactive	inactive	inactive	inactive	inactive	inactive	–	–	inactive	inactive	–	–	–	–	inactive	–
C=COCC1CCC(COC=C)CC1 (configuration not stated)	inactive	–	inactive	inactive	inactive	inactive	inactive	inactive	inactive	inactive	–	inactive	inactive	inactive	–	–	–	–	inactive	–
C=CC(=O)OCCCl	inactive	–	inactive	inactive	inactive	inactive	inactive	inactive	inactive	inactive	–	inactive	inactive	inactive	–	–	–	–	inactive	–
O=S(=O)(O)c1cccc2ccccc12	inactive	inactive	inactive	inactive	inactive	inactive	inactive	inactive	inactive	inactive	–	–	–	–	–	–	–	–	–	–
CCCCCCCCN1CCCC1=O	inactive	inactive	inactive	inactive	inactive	inactive	inactive	inactive	inactive	inactive	–	–	–	–	–	–	–	–	–	–
c1coc(CNc2ncnc3nc[nH]c23)c1	inactive	–	inactive	inactive	inactive	inactive	inactive	inactive	inactive	inactive	–	inactive	inactive	–	54.5 µM (active)	–	–	–	inactive	–
CC(C)(C)C(=O)Oc1ccc(S(=O)(=O)Nc2ccccc2C(=O)NCC(=O)O)cc1	inactive	–	inactive	inactive	inactive	–	inactive	inactive	–	inactive	–	inactive	inactive	inactive	inactive	–	–	–	–	–
CC(C)(C)c1ccc(-c2ccc(C(C)(C)C)cc2)cc1	inactive	–	–	inactive	inactive	inactive	inactive	inactive	inactive	inactive	–	inactive	inactive	inactive	inactive	inactive	inactive	inactive	–	inactive
CC(N)C12CC3CC(CC(C3)C1)C2 (configuration not stated)	inactive	–	inactive	inactive	inactive	inactive	inactive	inactive	inactive	inactive	–	inactive	inactive	inactive	inactive	–	–	–	–	–
COc1cc(C(=O)OC(COCCC(C)C)CN2CCOCC2)cc(OC)c1OC (configuration not stated)	inactive	inactive	–	inactive	inactive	inactive	inactive	inactive	–	inactive	–	–	inactive	inactive	–	–	–	–	–	–
O=C(O)c1cn(C2CC2)c2cc(N3CCNCC3)c(F)cc2c1=O	inactive	–	inactive	inactive	inactive	inactive	inactive	inactive	inactive	–	–	inactive	inactive	inactive	–	–	–	–	inactive	–
